# Laboratory results taken from PubChem BioAssay.
# Calls of active or inactive are those of the source. Unless noted, no rule for the calls is given here.
# Experiments:
# [1] = compound effects on lung adenocarcinoma cell viability – A549, calcein-AM fluorescence, 48 h, basal, profiling panel (AID 1162); details: higher = more signal; also: test concentration not given here
# [2] = compound effects on differentiated 3T3-L1 adipocyte viability – cell-based, 3T3-L1 adipocytes, calcein-AM fluorescence, 48 h, basal, profiling panel (AID 1163); details: 3T3-L1 adipocytes viability, higher = more signal; also: test concentration not given here
# [3] = compound effects on hepatocellular carcinoma cell viability – HepG2, calcein-AM fluorescence, 48 h, basal, profiling panel (AID 1164); details: higher = more signal; also: test concentration not given here
# [4] = compound effects on multiple myeloma cell viability – MM1S, calcein-AM fluorescence, 48 h, basal, profiling panel (AID 1165); details: higher = more signal;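 also: viability of MM1S multiple myeloma cells under basal unstimulated conditions; test concentration not given here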
# [5] = calcein-AM signal in unstimulated myeloma cells – cell-based, calcein-AM fluorescence, 48 h, PK04 Diversity Set, profiling panel (AID 1166); details: RPMI8226 myeloma viability, higher = more signal;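 also: cells grown under basal conditions without added stimulus; test concentration not given here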
# [6] = JC-1 mitochondrial signal, unstimulated HepG2 cells – cell-based, JC-1 fluorescence, 24 h, 100 nL compound, profiling panel (AID 1167); details: HepG2 mitochondrial potential, higher = more signal; also: test concentration not given here
# [7] = JC-1 mitochondrial signal, unstimulated adipocytes – cell-based, JC-1 fluorescence, 3T3-L1 adipocytes, 24 h, 100 nL compound, profiling panel (AID 1168); details: JC-1 mitochondrial fluorescence, higher = more signal, called active from +8 up or from −8 down; also: test concentration not given here
# [8] = JC-1 mitochondrial signal, unstimulated myeloma cells – cell-based, JC-1 fluorescence, RPMI8226, 24 h, 100 nL compound, profiling panel (AID 1169); details: JC-1 mitochondrial potential fluorescence, higher = more signal; also: test concentration not given here
# [9] = JC-1 mitochondrial signal, unstimulated MM1S myeloma – cell-based, JC-1 fluorescence, 24 h, 100 nL compound, profiling panel (AID 1170); details: MM1S mitochondrial potential, higher = more signal; also: test concentration not given here
# [10] = resazurin metabolic signal in A549 cells – cell-based, resazurin fluorescence, 24 h, PK04 Diversity Set, profiling panel (AID 1171); details: A549 viability, higher = more signal, called active from +8 up or from −8 down; also: test concentration not given here
# [11] = resazurin metabolic signal in HepG2 cells – cell-based, resazurin fluorescence, 24 h, PK04 Diversity Set, profiling panel (AID 1172); details: HepG2 viability, higher = more signal; also: test concentration not given here
# [12] = budding yeast growth changes without added modifier – OD600, strain BY4716, 24 h, basal condition, primary screen (AID 1173); details: S. cerevisiae BY4716 growth, OD600, 24 h; higher = more signal, called active from +8 up or from −8 down
# [13] = viability profiling in MM1S myeloma cells – cell-based, resazurin fluorescence, basal, 24 h, PK04 Diversity Set, profiling panel (AID 1174); details: higher = more signal, called active from +8 up or from −8 down; also: test concentration not given here
# [14] = target: Dihydroorotate dehydrogenase (quinone), mitochondrial (Plasmodium falciparum (isolate 3D7)) (UniProt Q08210); experiment: inhibition of P. falciparum DHODH – biochemical, C-terminal His tag, absorbance 600 nm, primary screen (AID 1175); details: PfDHODH enzyme, DCIP absorbance 600 nm; higher = more signal, called active from +8 up or from −8 down;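 also: recombinant parasite enzyme with a five histidine tag at its C terminus; test concentration not given here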
# Chain of Dihydroorotate dehydrogenase (quinone), mitochondrial (Plasmodium falciparum (isolate 3D7)) (Q08210 whole entry, looked up): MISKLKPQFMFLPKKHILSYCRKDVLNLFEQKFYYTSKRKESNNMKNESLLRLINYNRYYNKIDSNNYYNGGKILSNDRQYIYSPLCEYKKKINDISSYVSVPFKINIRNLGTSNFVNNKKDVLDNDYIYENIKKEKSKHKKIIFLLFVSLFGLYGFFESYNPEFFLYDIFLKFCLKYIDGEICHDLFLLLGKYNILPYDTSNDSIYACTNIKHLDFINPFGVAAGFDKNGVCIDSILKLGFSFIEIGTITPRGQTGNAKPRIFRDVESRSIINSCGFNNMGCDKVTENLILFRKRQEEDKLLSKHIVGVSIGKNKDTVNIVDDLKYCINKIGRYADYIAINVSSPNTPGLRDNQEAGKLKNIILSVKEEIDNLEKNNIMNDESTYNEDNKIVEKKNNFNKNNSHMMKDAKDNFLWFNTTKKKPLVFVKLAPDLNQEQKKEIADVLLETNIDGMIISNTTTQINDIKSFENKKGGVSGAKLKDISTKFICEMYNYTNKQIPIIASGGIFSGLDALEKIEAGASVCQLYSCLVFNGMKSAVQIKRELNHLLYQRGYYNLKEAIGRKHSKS
# [15] = inhibition of PAO1 biofilm formation – strain PAO1, LB-PBS medium, absorbance 600 nm, primary screen (AID 1176); also: test concentration not given here; details: P. aeruginosa PAO1 growth/biofilm, A600, 12 h; higher = more signal
# [16] = growth modulation of vineyard yeast isolate – strain RM11-1a, OD600, basal, 24 h, primary screen (AID 1177);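 also: cultures grown under basal conditions with no added stressor; test concentration not given here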; details: S. cerevisiae RM11-1a growth, OD600, 24 h; higher = more signal, called active from +8 up or from −8 down
# [17] = growth of efflux-deficient E. coli DRC39 – strain DRC39, OD650, 24 h, E. coli filamentation inducers, primary screen (AID 1178);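 also: growth measured as culture turbidity by optical density at 650 nm; test concentration not given here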; details: E. coli DRC39 acrAB, higher = more signal, called active from +8 up or from −8 down
# [18] = growth of efflux-deficient E. coli DRC39 – strain DRC39, OD650, 48 h, E. coli filamentation inducers, primary screen (AID 1179);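 also: screen aims at cell division blockers that make cells filament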; details: E. coli DRC39 delta-acrAB growth, higher = more signal, called active from +8 up or from −8 down
# [19] = viability profiling in RPMI8226 myeloma cells – cell-based, resazurin fluorescence, basal, 24 h, PK04 Diversity Set, profiling panel (AID 1180); details: higher = more signal;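 also: RPMI8826 multiple myeloma cell line at 5000 cells per well; test concentration not given here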
# [20] = target: E3 ubiquitin-protein ligase XIAP (Homo sapiens) (UniProt P98170); experiment: small molecules binding XIAP protein – biophysical, small-molecule microarray, fluorescence 635 nm, primary screen (AID 1181); details: higher = more signal;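 also: score merges 667 nm emission and signal to noise over triplicate slides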
# Chain of E3 ubiquitin-protein ligase XIAP (Homo sapiens) (P98170 whole entry, looked up): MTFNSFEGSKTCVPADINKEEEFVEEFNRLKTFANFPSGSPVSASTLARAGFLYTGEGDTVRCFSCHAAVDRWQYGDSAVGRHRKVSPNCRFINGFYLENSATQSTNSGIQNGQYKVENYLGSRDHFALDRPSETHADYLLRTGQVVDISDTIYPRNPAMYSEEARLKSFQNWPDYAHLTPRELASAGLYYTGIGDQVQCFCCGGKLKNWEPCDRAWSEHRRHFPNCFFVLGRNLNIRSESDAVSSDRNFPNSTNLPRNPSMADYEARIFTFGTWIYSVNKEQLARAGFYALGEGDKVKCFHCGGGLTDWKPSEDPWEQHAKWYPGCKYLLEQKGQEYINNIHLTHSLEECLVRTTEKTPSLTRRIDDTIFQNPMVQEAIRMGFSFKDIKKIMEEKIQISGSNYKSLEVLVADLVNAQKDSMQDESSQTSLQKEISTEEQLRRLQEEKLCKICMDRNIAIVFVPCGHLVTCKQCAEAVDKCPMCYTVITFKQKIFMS
Compound,z-score [1],z-score [2],z-score [3],z-score [4],z-score [5],z-score [6],z-score [7],z-score [8],z-score [9],z-score [10],z-score [11],z-score [12],z-score [13],composite z-score [14],z-score [15],z-score [16],z-score [17],z-score [18],z-score [19],composite z-score [20]
CC(C)N1C(=O)c2ccccc2[C@@H](C(=O)NCCCN(C)C)[C@@H]1c1ccc(CO)cc1,0.177,1.46,0.0397,0.551,-0.981,1.09,-0.205 (inactive),0.75,0.499,-0.565 (inactive),-0.456,-0.725 (inactive),-0.0365 (inactive),0.465 (inactive),-0.273 (inactive),0.625 (inactive),-0.315 (inactive),-0.621 (inactive),0.764,0.013
CC=CC(O)C1C=CC2C(=O)N(c3ccccc3)C(=O)C2N1Nc1ccc(C(C)C)cc1 (stereo not given),0.0409,0.146,0.645,-0.0872,-0.849,-1.09,-1.32 (inactive),-0.467,-1.08,-1.65 (inactive),-1.76,0.474 (inactive),-0.785 (inactive),0.784 (inactive),0.518 (inactive),1.11 (inactive),-0.457 (inactive),-1.02 (inactive),-0.863,0.384
CCOC(=O)C1=CC[C@@H](c2ccccc2Cl)N(S(=O)(=O)c2ccc(C)cc2)C1,-0.378,-0.529,0.15,-1.63,-1.51,4.34,-0.0958 (inactive),-0.329,-1.99,-0.561 (inactive),-0.358,-1.65 (inactive),0.0161 (inactive),-0.978 (inactive),-0.308 (inactive),-0.24 (inactive),-0.203 (inactive),1.03 (inactive),-1.37,-0.0115
CC(C)c1ccc(NN2C(C(O)c3cccc(O)c3)C=CC3C(=O)N(c4ccccc4)C(=O)C32)cc1 (stereo not given),-1.09,-0.35,-0.753,-0.26,-0.237,-1.85,-0.948 (inactive),-0.554,-0.749,0.403 (inactive),-0.546,-0.914 (inactive),-0.501 (inactive),0.523 (inactive),0.186 (inactive),1.63 (inactive),-0.0564 (inactive),-0.063 (inactive),-0.111,0.42
COCCOC(=O)N1C(=O)[C@@]2(c3ccccc31)[C@H](C(=O)Nc1nc3ccccc3s1)[C@H]1C(=O)O[C@H](c3ccccc3)[C@H](c3ccccc3)N1[C@@H]2c1ccc(OCCO)cc1,-0.257,1.73,-1.23,-2.13,-1.62,-3.14,1.68 (inactive),-0.806,-1.57,0.18 (inactive),0.353,1.42 (inactive),-0.477 (inactive),-0.691 (inactive),3.49 (inactive),1.75 (inactive),0.0253 (inactive),-0.383 (inactive),-0.162,0.0641
CCOC(=O)C[C@H]1[C@H](OC(=O)Cc2ccc3c(c2)OCO3)[C@@H](NC(=O)C2CCCCC2)c2cc(OCCCO)ccc2N1C(=O)Cc1ccc(OC)cc1,0.746,0.433,1.08,0.747,0.664,2.39,0.0143 (inactive),-0.0561,-0.784,-0.247 (inactive),-0.778,-0.815 (inactive),0.184 (inactive),-0.974 (inactive),0.183 (inactive),-1.53 (inactive),0.015 (inactive),0.424 (inactive),0.283,0.0413
CC1=C2[C@@H](CCc3ccccc3)OB(O)C[C@@H]2n2c(=O)n(-c3ccccc3)c(=O)n2C1,0.328,-0.448,-0.335,0.271,-1.14,-2.01,0.553 (inactive),0.146,-0.126,-0.699 (inactive),-0.32,-2.07 (inactive),-0.498 (inactive),0.369 (inactive),-0.177 (inactive),-0.42 (inactive),-0.618 (inactive),-0.63 (inactive),-0.582,0.0193
CC(C)CNC(=O)[C@@]1(c2ccc([N+](=O)[O-])cc2)CC(=O)N(CC23CC4CC(CC(C4)C2)C3)[C@@H]1c1ccc(CO)cc1,-0.642,1.57,-0.715,-2.68,-3.66,0.0331,0.226 (inactive),-1,0.857,-2.47 (inactive),-1.69,-0.565 (inactive),-2.08 (inactive),-1.23 (inactive),0.913 (inactive),-0.813 (inactive),0.629 (inactive),1.25 (inactive),-3.32,-0.193
